Counter-ions that a name gives are not always drawn. ± gives the standard error. Out of some 1,300 compounds screened, about 75 (6%) showed an effect of 50% or more. Only a selection was taken, and strong results are over-represented in it overall.
Tested on: Trichoderma virens ATCC 9645
Assay: growth yield (OD600) relative to untreated control; higher = less growth inhibition
Conditions: compound concentration: 100 uM
Summary of the method: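 Trichoderma virens ATCC 9645 spores from 7-day potato dextrose agar plates were suspended in potato dextrose broth at 15,000 spores ml^−1. Aliquots of 100 μl with library compounds at 100 μM final, with or without a co-applied biocide at 200 ng ml^−1, were grown in 96-well plates at 30 °C. OD600 was read at 40 h and 72 h on a BioTek EL800. Growth is expressed relative to the control without either agent, as means of duplicate screens.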

| SMILES | growth yield (40 h) [%] | growth yield (72 h) [%] |
| --- | --- | --- |
| CC(C)(O/N=C(\C(=O)N[C@@H]1C(=O)N2C(C(=O)[O-])=C(C[n+]3ccccc3)CS[C@H]12)c1csc(N)n1)C(=O)O [Ceftazidime pentahydrate] | 102 | 102 ± 1.1 |
| CC[C@@H]([C@H](C)O)n1ncn(-c2ccc(N3CCN(c4ccc(OC[C@@H]5CO[C@@](Cn6cncn6)(c6ccc(F)cc6F)C5)cc4)CC3)cc2)c1=O [Posaconazole] | 8.9 ± 8.9 | 5.77 ± 5.6 |
| CN(C)CC/C=C1/c2ccccc2Sc2ccc(Cl)cc21 [Chlorprothixene hydrochloride] | 70.5 ± 6.3 | 90.8 ± 2.7 |
| C[N+](C)(CCOc1ccccc1)Cc1ccccc1.O=C([O-])c1cc2ccccc2cc1O [Bephenium hydroxynaphthoate] | 73.2 ± 1.1 | 79.6 ± 2.2 |
| Cc1cccc(N(C)C(=S)Oc2ccc3ccccc3c2)c1 [Tolnaftate] | 0 | 0 |
| O=C(NCCO[N+](=O)[O-])c1cccnc1 [Nicorandil] | 102.9 ± 0.32 | 102 ± 4.2 |
| CCCCOc1ccc(OCCCN2CCOCC2)cc1 [Pramoxine hydrochloride] | 89.6 ± 1.9 | 90.5 ± 2.2 |
| OCCN1CCN(CCCN2c3ccccc3C=Cc3ccccc32)CC1 [Opipramol dihydrochloride] | 91.3 ± 1.1 | 98.1 ± 1.4 |
| N[C@@H]1CCCCN(c2c(F)cc3c(=O)c(C(=O)O)cn(C4CC4)c3c2Cl)C1 [Besifloxacin hydrochloride] | 93.4 ± 6.3 | 91.6 ± 8.3 |
| C[C@]1(Cn2ccnn2)[C@H](C(=O)O)N2C(=O)C[C@H]2S1(=O)=O [Tazobactam] | 98.96 ± 0.79 | 96.8 ± 1.4 |
| CN1CCN(CCCN2c3ccccc3Sc3ccc(C(F)(F)F)cc32)CC1 [Trifluoperazine dihydrochloride] | 20 ± 0.95 | 63.35 ± 0.42 |
| CCCCOc1cc(C(=O)OCCN(CC)CC)ccc1N [Benoxinate hydrochloride] | 103 ± 3 | 103 ± 1.1 |
| Clc1ccc(C(Cn2ccnc2)OCc2ccsc2Cl)c(Cl)c1 (centres undefined) [Tioconazole] | 2.22 ± 1.6 | 1.89 ± 0.84 |
| CC(=O)N(CC(O)CO)c1c(I)c(C(=O)NCC(O)CO)c(I)c(C(=O)NCC(O)CO)c1I (stereo not drawn) [Iohexol] | 103 ± 1.3 | 106 ± 1.1 |
| CN(C/C=C/C#CC(C)(C)C)Cc1cccc2ccccc12 [Terbinafine] | 2.7 ± 0.16 | 2.52 |
| Cc1onc(-c2ccccc2)c1C(=O)N[C@@H]1C(=O)N2[C@@H]1SC(C)(C)[C@@H]2C(=O)O [Oxacillin sodium] | 111 ± 1.6 | 105 ± 1.4 |
| CC(COc1ccccc1)N(CCCl)Cc1ccccc1 (stereo not drawn) [Phenoxybenzamine hydrochloride] | 104 ± 4.6 | 103 ± 4.2 |
| CC[N+](C)(CC)CCOC(=O)C1c2ccccc2Oc2ccccc21 [Methantheline bromide] | 110 ± 1.8 | 108 ± 1.3 |
| COc1ccc2[nH]c([S+]([O-])Cc3ncc(C)c(OC)c3C)nc2n1 (stereo not drawn) [Tenatoprazole] | 98.8 ± 4.8 | 102 ± 1.6 |
| CCC[C@H](N[C@@H](C)C(=O)N1[C@H](C(=O)O)C[C@@H]2CCCC[C@@H]21)C(=O)OCC [Perindopril] | 101 ± 3.5 | 96.9 ± 2.5 |
| CC(C)(CO)C(O)C(=O)NCCCO (stereo not drawn) [Panthenol (D)] | 100 ± 4.5 | 98.1 ± 3 |

| SMILES | growth yield (40 h) [%] | growth yield (72 h) [%] |
| --- | --- | --- |
| CCCOc1ccccc1-c1nc2[nH]nnc2c(=O)[nH]1 [Zaprinast] | 99.1 | 106 ± 1.1 |
| O=C(O[C@@H]1C[C@@H]2C[C@H]3C[C@H](C1)N2CC3=O)c1c[nH]c2ccccc12 [Dolasetron mesilate] | 106 ± 3.3 | 104 ± 1.9 |
| N=C(N)NC(=N)NCCc1ccccc1 [Phenformin hydrochloride] | 96.9 ± 1.9 | 91.5 ± 2.7 |
| O=C(O)C[C@H](O)C[C@H](O)/C=C/c1c(C2CC2)nc2ccccc2c1-c1ccc(F)cc1 [Pitavastatin calcium] | 4.13 | 2.94 |
| COc1ncnc(NS(=O)(=O)c2ccc(N)cc2)c1OC [Sulfadoxine] | 91 ± 9.4 | 101 ± 2.6 |
| CCOC(=O)C1=C(COCCN)NC(C)=C(C(=O)OC)C1c1ccccc1Cl (stereo not drawn) [Amlodipine] | 105 ± 12 | 113 ± 11 |
| CO[C@@]1(NC(=O)Cc2cccs2)C(=O)N2C(C(=O)O)=C(COC(N)=O)CS[C@@H]21 [Cefoxitin sodium salt] | 94.4 ± 3.5 | 94.8 ± 1.9 |
| O=C(NCCN1CCOCC1)c1ccc(Cl)cc1 [Moclobemide] | 102 ± 2.1 | 106 ± 2 |
| CCC1NC(=O)c2cc(S(N)(=O)=O)c(Cl)cc2N1 (centres undefined) [Quinethazone] | 114 ± 1.4 | 107 ± 1.1 |
| Cc1cc(C(C)(C)CC(C)(C)C)ccc1OCCOCC[N+](C)(C)Cc1ccccc1 [Methyl benzethonium chloride] | 1.43 ± 0.79 | 0.944 ± 0.52 |
| OCCN1CCN(CC/C=C2/c3ccccc3Sc3ccc(Cl)cc32)CC1 [Zuclopenthixol dihydrochloride] | 15.1 ± 1.8 | 60.4 ± 5.7 |
| Cc1ccccc1OCC(O)CO (stereo not drawn) [Mephenesin] | 98 ± 3.3 | 99.5 ± 3.5 |
| CC[C@H](C)C(=O)O[C@H]1C[C@@H](C)C=C2C=C[C@H](C)[C@H](CC[C@@H]3C[C@@H](O)CC(=O)O3)[C@H]21 [Lovastatin] | 94.8 ± 5.2 | 94.5 ± 3.2 |
| O=c1oc2ccccc2c(O)c1Cc1c(O)c2ccccc2oc1=O [Dicumarol] | 94 ± 0.95 | 92.4 ± 0.94 |
| CC1CC(OC(=O)c2ccccc2O)CC(C)(C)C1 (stereo not drawn) [Homosalate] | 109 ± 3.2 | 105.8 ± 0.32 |
| O=C(O)COC(=O)Cc1ccccc1Nc1c(Cl)cccc1Cl [Aceclofenac] | 94.2 ± 2.1 | 95.02 ± 0.42 |
| COc1cc(C(=O)NCc2ccc(OCCN(C)C)cc2)cc(OC)c1OC [Trimethobenzamide hydrochloride] | 103 ± 2.4 | 97.75 ± 0.21 |
| CC[C@H]1OC(=O)C[C@@H](O)[C@H](C)[C@@H](O[C@@H]2O[C@H](C)[C@@H](O[C@H]3C[C@@](C)(O)[C@@H](O)[C@H](C)O3)[C@H](N(C)C)[C@H]2O)[C@@H](CC=O)C[C@@H](C)C(=O)/C=C/C(C)=C/[C@@H]1CO[C@@H]1O[C@H](C)[C@@H](O)[C@@H](OC)[C@H]1OC [Tylosin] | 95.94 ± 0.32 | 94.2 ± 1.9 |
| CC(=O)OC[C@H]1O[C@@H]([S-])[C@H](OC(C)=O)[C@@H](OC(C)=O)[C@@H]1OC(C)=O.CCP(CC)CC.[Au+] [Auranofin] | 25.6 ± 2.1 | 33 ± 2 |
| CC(C)NC[C@@H](O)COc1ccc(CC(N)=O)cc1 [(R)-(+)-Atenolol] | 102 ± 4 | 97.8 ± 1.8 |
| COC(=O)CCc1ccc(OCC(O)CNC(C)C)cc1 (stereo not drawn) [Esmolol hydrochloride] | 105 ± 4.6 | 100 ± 1.5 |

| SMILES | growth yield (40 h) [%] | growth yield (72 h) [%] |
| --- | --- | --- |
| CC=CC1=C(C(=O)O)N2C(=O)[C@@H](NC(=O)[C@H](N)c3ccc(O)cc3)[C@H]2SC1 [Cefprozil] | 100 ± 1.4 | 92.7 ± 3.1 |
| CC/C(=C(\c1ccccc1)c1ccc(OCCN(C)C)cc1)c1ccccc1 [Tamoxifen citrate] | 1.11 ± 0.48 | 1.26 ± 0.21 |
| CSc1ccc2c(c1)N(CCC1CCCCN1C)c1ccccc1S2 (stereo not drawn) [Thioridazine hydrochloride] | 53.8 ± 6.2 | 83 ± 2.6 |
| CC(C)NCC(O)c1cc(O)cc(O)c1 (centres undefined) [Metaproterenol sulfate, orciprenaline sulfate] | 99.1 ± 1.6 | 99.95 ± 0.1 |
| CCCCCOC(=O)Nc1nc(=O)n([C@@H]2O[C@H](C)[C@@H](O)[C@H]2O)cc1F [Capecitabine] | 105.2 ± 0.64 | 103.2 ± 0.84 |
| CCN[C@H]1C[C@H](C)S(=O)(=O)c2sc(S(N)(=O)=O)cc21 [Dorzolamide hydrochloride] | 99.3 ± 5.6 | 92.7 ± 6.7 |
| C#Cc1cccc(Nc2ncnc3cc(OCCOC)c(OCCOC)cc23)c1 [Erlotinib] | 108 | 105 |
| COC(=O)C1=C(C)NC(C)=C(C(=O)OCC(C)C)C1c1ccccc1[N+](=O)[O-] (stereo not drawn) [Nisoldipine] | 25.6 ± 0.48 | 23.9 ± 2.3 |
| Cc1cccc(C)c1NC(=O)CN1CCN(CCCC(c2ccc(F)cc2)c2ccc(F)cc2)CC1 [Lidoflazine] | 95.6 ± 1.3 | 114 ± 3 |
| CCCCc1oc2ccccc2c1C(=O)c1cc(I)c(OCCN(CC)CC)c(I)c1 [Amiodarone hydrochloride] | 3.18 | 2.94 |
| Cc1onc(-c2ccccc2)c1-c1ccc(S(N)(=O)=O)cc1 [Valdecoxib] | 107 ± 11 | 104 ± 8.3 |
| CCCCCCNC(=O)n1cc(F)c(=O)[nH]c1=O [Carmofur] | 16.4 ± 0.48 | 33.1 ± 5.5 |
| Oc1c(Cl)cc(Cl)c2cccnc12 [Chloroxine] | 1.27 ± 0.32 | 1.36 ± 0.32 |
| CC(COc1ccccc1)NC(C)C(O)c1ccc(O)cc1 (stereo not drawn) [Isoxsuprine hydrochloride] | 101 ± 1.1 | 98.6 ± 2.3 |
| CC(N/C(=N\C#N)Nc1ccncc1)C(C)(C)C (centres undefined) [Pinacidil] | 100 ± 2.2 | 103 ± 0.21 |
| CCSc1ccc2c(c1)N(CCCN1CCN(C)CC1)c1ccccc1S2 [Thiethylperazine dimalate] | 3.02 ± 0.16 | 2.73 ± 0.42 |
| CC(C)(C)NC[C@H](O)COc1ccccc1C1CCCC1 [Penbutolol sulfate] | 109 ± 6.2 | 110 ± 5.1 |
| NC(Cc1cc(I)c(Oc2cc(I)c(O)c(I)c2)c(I)c1)C(=O)O (centres undefined) [Thyroxine (L)] | 98 ± 2.1 | 94.5 ± 3.9 |
| OC(Cn1cncn1)(Cn1cncn1)c1ccc(F)cc1F [Fluconazole] | 55.1 ± 1.8 | 61.14 ± 0.52 |
| CNCC(O)c1ccc(OC(=O)C(C)(C)C)c(OC(=O)C(C)(C)C)c1 (centres undefined) [Dipivefrin hydrochloride] | 99.28 ± 0.79 | 100.2 ± 0.94 |
